Reference: PubChem BioAssay (NCI)
“And” between values parts separate entries of the source, which are not always exact repeats. Equal values may be shown once. Compounds without any hit were thinned out: in the full panel of roughly 79,000, 15% have a hit. A number with no mark means an inactive call. The source made the active and inactive calls. Rule as the data show it: active = growth inhibition above about 70%; inactive = the rest.

Assays:
[1] = NCI Yeast Anticancer Drug Screen. Data for the rad50 strain (AID 155);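 also: 0% = growth of vehicle-only cultures of the same strain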; settings: S. cerevisiae rad50 strain growth inhibition, active compounds read high; at 50.0 µM unless noted
Procedure, shortened: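 Relative growth inhibition (compound vs vehicle) was measured in yeast with a defined repair-gene alteration.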

[2] = NCI Yeast Anticancer Drug Screen. Data for the mec2-1 strain (AID 157); settings: S. cerevisiae mec2-1 strain, active compounds read high; at 50.0 µM unless noted
Procedure, shortened: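 Readout is yeast growth inhibition, normalised to vehicle-treated controls, in the mec2-1 strain exposed to compound.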

[3] = NCI Yeast Anticancer Drug Screen. Data for the sgs1 mgt1 strain (AID 161);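 also: 0% = growth of cultures given vehicle only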; settings: S. cerevisiae sgs1 mgt1 strain, active compounds read high; at 50.0 µM unless noted
Procedure, shortened: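 Compounds are added to genetically altered yeast, and growth is compared with cultures given vehicle alone to give percent inhibition.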

[4] = NCI Yeast Anticancer Drug Screen. Data for the cln2 rad14 strain (AID 165);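 also: 0% = growth equal to vehicle treated cultures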; settings: S. cerevisiae cln2 rad14 strain, active compounds read high; at 50.0 µM unless noted
Procedure, shortened: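 Relative to vehicle controls, growth inhibition of compound-treated cln2 rad14 yeast was recorded.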

[5] = NCI Yeast Anticancer Drug Screen. Data for the bub3 strain (AID 167); settings: S. cerevisiae bub3 mutant strain, active compounds read high; at 50.0 µM unless noted
Procedure, shortened: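 Screening used yeast with an engineered genetic alteration affecting cell cycle control. Compound-exposed cultures were compared with vehicle cultures, and reduced growth was taken as inhibition.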

[6] = NCI Yeast Anticancer Drug Screen. Data for the mlh1 rad18 strain (AID 175); settings: S. cerevisiae mlh1 rad18 strain growth inhibition, active compounds read high; at 50.0 µM unless noted
Procedure, shortened: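 Test agents were incubated with a yeast strain of defined genotype (DNA damage repair defect). Inhibition of growth was derived by comparison with vehicle-exposed cultures.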

Compound	growth inhibition [1]	growth inhibition [2]	growth inhibition [3]	growth inhibition [4]	growth inhibition [5]	growth inhibition [6]
CC1CC(C)NC(=S)N1 (stereo unspecified)	-16.6%	-3.9%	-9.85%	16.7%	3.25%	-5.95%
COc1ccc(C(=O)C(CN(C)C)CN(C)C)c(OC)c1	30.6%	30.8%	57%	32.9%	30.8%	64.2%
COC(=O)CCC(C)C1CCC2(C)C3=C(C(=O)CC12C)C1(C)CCC(O)C(C)(C)C1=C(O)C3 (stereo unspecified)	81.7% (active)	74.2% (active)	77.6% (active)	79.9% (active)	70.8% (active)	83.8% (active)
CC(CC(=O)c1cccc2ccccc12)C(=O)O (stereo unspecified)	19%	3.3%	2.85%	0.55%	-10.7%	24.3%
N#CC1CC2CC1C1OC21 (stereo unspecified)	-15.4%	-10.3%	-14.1%	9.35%	-2.25%	-5.9%
O=C(CCC/C(CC(=O)c1ccc(Br)cc1)=N\O)Nc1ccccc1	52.9%	25.8%	17.8%	19.6%	28.7%	25.7%
O=C(Nc1ccc(Cl)cc1)Nc1nnc(-c2cccc(Cl)c2)o1	5.8%	5.75%	26.9%	-51.9%	0.2%	15%
CCCCCCCCCCCCCCCCCC(=O)N/N=C/c1cc(C(C)(C)C)c(O)c(C(C)(C)C)c1	-32.6%	13.7%	-14.1%	-35.2%	-1.1%	2.45%
O=C1CCCc2[nH]ccc21	-14.7%	-1.2%	-9.25%	64.6%	14.8%	-4.55%
N#CSC(C(=O)c1ccccc1)c1ccccc1 (stereo unspecified)	94.2% (active)	60.6%	91.2% (active)	89% (active)	95.2% (active)	91.3% (active)
CCOC(=O)C1=CN=C2C(=O)N(c3ccccc3)N(C)C2(C)C1=N (stereo unspecified)	-4.8%	0.95%	-19.4%	10.8%	-11.2%	12.9%
O=[N+]([O-])c1ccc(N(CCO)CCO)cc1	1.05%	-12.8%	-1.75%	9.25%	-6.4%	-17.1%
Cc1cc(=O)c2c(o1)C(=O)c1occc1C2=O	-9.5%	-34.5%	-3.9%	5.85%	-6.1%	-13%
CCOC(=O)C(CCCCNC(=O)CC)NC(=O)CC (stereo unspecified)	3.5%	1.3%	3.3%	3.55%	11.2%	2.65%
CCCCCC(=O)OCCSCCOC(=O)CCCCC	4.55%	1.3%	-5.85%	-39.1%	10.8%	0.2%
CCCCCCCCCC=O	-2.05%	8%	-11.5%	10.6%	23.7%	6.8%
CC(=O)Cc1ncn(-c2cc(C)on2)n1	-9.4%	-20.4%	-18.1%	11.6%	-1.45%	-13.7%
ClCCN1CCOC1=Nc1ccc2c(c1)CCCC2	-21.2%	-16.9%	2.6%	4.4%	-7.25%	-49.2%

Compound	growth inhibition [1]	growth inhibition [2]	growth inhibition [3]	growth inhibition [4]	growth inhibition [5]	growth inhibition [6]
Cn1nnn(Cc2ccccc2)/c1=N/C(=S)Nc1ccccc1	-11.6%	-6.75%	-4.05%	-7.45%	3.1%	-21.4%
CCOC(=O)CNC(=O)C(CCC(=O)N(C)O)NC(=O)CCC(N)C(=O)O (stereo unspecified)	-20.1%	-5.5%	-0.8%	-0.05%	4.25%	-35.5%
CN(C)c1nc(S(C)(=O)=O)nc2nc(Cl)[nH]c12	6.2%	-13.6%	-0.85%	-7.1%	3.65%	-9.8%
CCNC(=O)c1ccccc1S(C)=O (stereo unspecified)	-18.8%	-19.3%	-17.9%	-8.25%	-9.15%	-20.1%
Cc1ccc2nc(-c3ccc(F)cc3)cc(C(=O)O)c2c1	9.9%	2.05%	6.25%	17.9%	10.2%	26.1%
CC(=O)O/N=C(\C(c1ccccc1)c1ccccc1)C1c2ccccc2-c2ccccc21	91.3% (active)	88.7% (active)	96.9% (active)	91.2% (active)	64.8%	96.2% (active)
O=C1CCCC(=O)N1n1c(Cc2ccc(Cl)cc2)n[nH]c1=O	-31.6%	-11.8%	1.3%	7.5%	-19.6%	-1.5%
N[N+]#COC1C(C(=O)NN)C1C(=O)NN (stereo unspecified)	-15.9%	-10.4%	-17.5%	7.75%	7.05%	-17.9%
Cn1cnc2ncnc(Cl)c21	1.85%	-3.45%	9.8%	-19.1%	-52.1%	-26.9%
COC(=O)CC1C(C)(C)C(=O)C2CC3=C4CC(=O)OC(c5ccoc5)C4(C)CCC3C1(C)C2=O (stereo unspecified)	1.3%	2.4%	-20.1%	-8.3%	-31.9%	16.8%
N/N=C1\C(=O)N(C2CCCCCC2)C(=O)C1C(=O)NC1CCCCCC1 (stereo unspecified)	-13.3%	-32.6%	-7.2%	-68.7%	-18.8%	-26.2%
CC(C)C1N(N2C(=O)CS(=O)(=O)C2C(C)C)C(=O)CS1(=O)=O (stereo unspecified)	3.45%	-15.1%	-6.8%	6.75%	-9.15%	24.3%
CC(=O)c1c(Cl)nnc(-c2ccccc2)c1-c1ccccc1	-9%	0.05%	-9.2%	-21.9%	-11.7%	-12.3%
CC(C)c1cccc(C(C)C)c1NC(=O)N1CCCCC1	4.8%	-16.2%	0.05%	3.85%	-1.65%	10.2%
Cc1ccc(/C=C/C(=O)C(C)CN(C)C)cc1C (stereo unspecified)	-1%	-15.4%	26.1%	0.95%	0.3%	9.65%
CN(C)Cc1cc(C(=O)/C=C/c2ccc(Cl)c(Cl)c2)cc(CN(C)C)c1O	-1.95%	-14.4%	6.3%	31.9%	2.15%	-3.3%
Nc1cccc(B(O)O)c1	-16.6%	-65%	-34.3%	-5.75%	-29.6%	-15.8%
CC(C)NCC(O)c1ccc(O)c(O)c1 (stereo unspecified)	31.9% and -20.8%	-10.6% and -23.4%	-3.35% and 16.2%	14.7% and -52%	18.7% and 27.4%	-0.1% and -4.95%
